Sampled rows, rich in hits. Any-hit rate of the full collection: about 3.4%.
HSP90 inh – blocks HSP90-mediated luciferase refolding in reticulocyte lysate. Rabbit reticulocyte lysate, luciferase refolding luminescence, 3 h. inhibition, % at 5.6 µM. 290,000 tested, 0.91% active;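 active means inhibition above the screen-wide mean plus 3 SD, computed separately per campaign, cut at about 16% in these data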;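 further: inhibitors lower the luminescence because luciferase stays unfolded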
FXN GAA850 act – frataxin GAA850 promoter activation; HEK293 lucGAA850 FXN promoter luciferase reporter, 24 h; percent of 10 µM SAHA response; activation, % at 6 µM; 360,000 tested, 0.56% active; AID 540364;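 active means activation above the average of all compounds screened plus 3 SD, cutoff fixed separately per campaign, cut at about 7.5% in these data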
HSF1 inhib – HSF1 inhibition. 300,000 tested, 0.77% active. activity change, negative = inhibition, % at 7.5 µM (by protocol). NIH3T3-HGL HSE-luciferase, MG132-induced, luminescence 8 h; hits give low values;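 active means more than half of replicate wells show activity change below -50%, luminescence cut by over half; inconclusive means some wells, but at most half, below -50%; inactive means no replicate well below -50%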;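 further: luciferase reports HSF-1 transcriptional activity via heat shock element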
PG9 binder – binds the HIV-1 gp120 antibody PG9; 360,000 tested, 0.43% active; inhibition, % at 6.7 µM; TR-FRET gp120-PG9 antibody binding; AID 624416; in the data active means inhibition above about 8.5%
AI-2 QS modul – Vibrio harveyi AI-2 quorum sensing modulation | AID 2094 | Vibrio harveyi JMH597 AI-2 luminescence/OD600 ratio, 9 h; hits give low values; strain lacks LuxN and CqsS sensors; 0 = neutral-control median | 300,000 tested, 0.4% active | activity change, % at 7.5 µM; in the data active means activity change below about -75%, passing the limit was not always enough; inconclusive means no clear call, values can overlap the other calls;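 further: luminescence divided by OD600 gain over 9 h not by final OD600 alone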
SMARCA2 activ – activators of SMARCA2 function. MG213 cells, MMTV-luciferase reporter, dexamethasone, overnight. activation, % at 9.1 µM. 370,000 tested, 1% active; in the data active means activation above about 7.8%
Each line names hits and unclear results; the compound was inactive in the other large screens.

Cc1cccc(OCc2nc(-c3ccc(Br)o3)no2)c1	AI-2 QS modul -77.6
O=C(CNCCc1ccc(F)cc1)Nc1cc(F)ccc1F	HSF1 inhib -60.1
CCn1c2ccc(Cl)cc2c2nc3ccccc3nc21	none (no result: FXN GAA850 act)
CCC(NC(=S)NC1CCCCC1)c1ccccc1 (stereo unspecified)	HSF1 inhib -87
COc1ccc2c(C)cc(=O)oc2c1	none (no result: HSP90 inh, HSF1 inhib, AI-2 QS modul)
NC(COCc1ccccc1)c1csc(NC(=O)Nc2cccc(Cl)c2)n1 (stereo unspecified)	none (no result: HSP90 inh, HSF1 inhib, AI-2 QS modul)
O=C(N/N=C/c1cccnc1)c1ccc(Cl)c(Cl)c1	none (no result: HSP90 inh)
COC(=O)c1c(C)[nH]c(C)c1-c1cccc([N+](=O)[O-])c1	HSF1 inhib -91
O=S(=O)(c1cccc2cccnc12)N1CCc2ccccc21	none
CCc1ccc2[nH]c(=O)c(C(c3nnnn3Cc3ccc(OC)cc3)N3CCOCC3)cc2c1 (stereo unspecified)	none
Cc1cc(C)c2c(n1)sc1c(=O)[nH]c(SCc3ccccc3)nc12	HSF1 inhib -89.5
Cc1cccc(C)c1NC(=O)N1C(C(=O)O)CSC1C(=O)O (stereo unspecified)	HSF1 inhib -87.7
O=C(OCc1cn(Cc2ccc(F)c(F)c2)nn1)N1CCCC1	none (no result: HSP90 inh, FXN GAA850 act, HSF1 inhib, PG9 binder, AI-2 QS modul)
CCSc1nnc(NC(=O)c2ccccn2)s1	AI-2 QS modul -121.2
CCCCC1=CC2=C(c3ccco3)C(=O)C(C)(OC(=O)c3ccc(OC)cc3)C(=O)C2=CN1CC1CC1 (stereo unspecified)	none (no result: HSP90 inh)
CCCCc1ccc(NC(=O)c2cnccn2)cc1	HSP90 inh 16.8
C=CCN(CC#CC1=CCCCC1)Cc1ccccc1	none (no result: HSP90 inh, FXN GAA850 act, HSF1 inhib, PG9 binder, AI-2 QS modul)
CCn1c2ccccc2c2cc(NC(=O)COC(=O)c3cc(F)ccc3C)ccc21	none (no result: HSP90 inh, FXN GAA850 act, HSF1 inhib, PG9 binder, AI-2 QS modul)
COc1ccc([C@H](C)NC[C@H](O)c2ccc(O)c(NC=O)c2)cc1	none (no result: PG9 binder, SMARCA2 activ)
O=C(CSc1nc2sc3c(c2c(=O)n1-c1ccc(Cl)cc1)CCCC3)c1ccccc1Cl	none (no result: HSP90 inh, FXN GAA850 act, HSF1 inhib, PG9 binder, AI-2 QS modul)
COc1ccc(CC(=O)N(Cc2ccccc2)c2ccccc2C(=O)Nc2cc(OC)ccc2OC)cc1	none (no result: HSP90 inh, FXN GAA850 act, HSF1 inhib, PG9 binder, AI-2 QS modul)
COCC(C)NC(=O)c1ccc2nc(-c3ccccc3)c(-c3ccccc3)nc2c1 (stereo unspecified)	HSF1 inhib -81.3
CC1=CCC2C(=O)N(c3ccc(C)c(Br)c3)C(=O)C2C1 (stereo unspecified)	HSF1 inhib -76.2
CCn1c2ccccc2c2cc(NC(=O)COC(=O)c3ccc(F)cc3Cl)ccc21	none (no result: HSP90 inh, FXN GAA850 act, HSF1 inhib, PG9 binder, AI-2 QS modul)
COC(=O)CC(=O)CC(NS(=O)(=O)c1ccc(C)cc1)c1ccccc1 (stereo unspecified)	none (no result: HSP90 inh, FXN GAA850 act, HSF1 inhib, AI-2 QS modul)
Oc1c(Br)cc(/C=N/Nc2nncc3ccccc23)cc1Br	none (no result: FXN GAA850 act, PG9 binder, SMARCA2 activ)
CCc1ccc(-c2ccc(C(=O)O)cc2)nc1	SMARCA2 activ 7.8
COC(=O)c1ccc(C(=O)Nc2ccc3c(c2)C(=O)NC3=O)cc1	none
Cc1ccc2nc(Cl)c(CNCc3ccccc3)cc2c1	AI-2 QS modul -81.9
N/C(=N\N=C\c1ccc(O)cc1)c1nonc1N	none
CCOc1ccccc1NC(=O)CCS(=O)(=O)c1cccs1	HSF1 inhib -89.3
O=C1Cc2ccccc2C(=O)N1Cc1cccc(Cl)c1	HSP90 inh 16.2
O=C(CSC1=NCCN1)Nc1ccccc1[N+](=O)[O-]	none
O=C(NCC1CCCO1)C(=O)N/N=C/c1cc(Cl)ccc1O (stereo unspecified)	AI-2 QS modul -90
Cc1ccc(C2=NCCn3c2c2ccc(C(F)(F)F)cc2[n+]3[O-])cc1	HSF1 inhib -55.1 (no result: HSP90 inh)
S=C(N/N=C/c1ccc2ncccc2c1)Nc1cccnc1	HSF1 inhib -65
CCOC(=O)c1ccc(Oc2nc(NC)nc(Nc3ccccc3)n2)cc1	HSF1 inhib -56.5
C#CC(=O)N(c1cc(OC)ccc1OC)C(C(=O)NC1CCCC1)c1cccs1 (stereo unspecified)	HSF1 inhib -90.1 (no result: PG9 binder, SMARCA2 activ)
CCCCNc1c(-c2ccc(SC3CCCCC3)cc2)nc2ccccn12	SMARCA2 activ 7.9 (no result: HSP90 inh)
O=C(COc1ccc([N+](=O)[O-])cc1)NNC(=S)NC(=O)c1ccc(Br)cc1	AI-2 QS modul -127.3
CCOc1ccc(NC(=O)c2ccc(NS(=O)(=O)c3cccc4cccnc34)cc2)cc1	none (no result: HSP90 inh, HSF1 inhib, AI-2 QS modul)
Cc1cccc(N=C2NC(=O)/C(=C\c3cccs3)S2)c1	SMARCA2 activ 7.9
Cc1cc(C)cc(Nc2ncc3c(n2)CC(c2ccco2)CC3=O)c1 (stereo unspecified)	none
COC(=O)[C@]12C[C@H](CC(=O)NCc3ccc(OC)c(OC)c3)C(=O)N(Cc3cccc4ccccc34)C1=C[C@H](C(C)(C)C)O[C@@H]2C	none (no result: HSP90 inh, FXN GAA850 act, HSF1 inhib, PG9 binder, AI-2 QS modul)
O=S(=O)(C/C(=C/CO)S(=O)(=O)c1ccccc1)c1ccccc1	HSF1 inhib -77.0
Cc1ccc(/C=N/NC(=O)c2c[nH]c3ccccc23)s1	none
COCc1[nH]nc2c1C(c1cccc(C(F)(F)F)c1)N(c1ccc(OC)cc1)C2=O (stereo unspecified)	none (no result: HSP90 inh, FXN GAA850 act, HSF1 inhib, AI-2 QS modul)
COc1ccc(NS(=O)(=O)c2ccc(-c3ccccn3)s2)cc1	HSF1 inhib -87.1 (no result: HSP90 inh)
